Results on 16 compounds are retold here after PubChem BioAssay (NCATS).

Each structure is given as a SMILES string. Inconclusive results are not listed. Calls of active or inactive are those of the source. Calls follow the shape of the full dose curve.
Potency is read from the fitted curve at half-maximal effect.

Sequence of Cytochrome P450 1A2 (Homo sapiens) (P05177 whole entry, looked up): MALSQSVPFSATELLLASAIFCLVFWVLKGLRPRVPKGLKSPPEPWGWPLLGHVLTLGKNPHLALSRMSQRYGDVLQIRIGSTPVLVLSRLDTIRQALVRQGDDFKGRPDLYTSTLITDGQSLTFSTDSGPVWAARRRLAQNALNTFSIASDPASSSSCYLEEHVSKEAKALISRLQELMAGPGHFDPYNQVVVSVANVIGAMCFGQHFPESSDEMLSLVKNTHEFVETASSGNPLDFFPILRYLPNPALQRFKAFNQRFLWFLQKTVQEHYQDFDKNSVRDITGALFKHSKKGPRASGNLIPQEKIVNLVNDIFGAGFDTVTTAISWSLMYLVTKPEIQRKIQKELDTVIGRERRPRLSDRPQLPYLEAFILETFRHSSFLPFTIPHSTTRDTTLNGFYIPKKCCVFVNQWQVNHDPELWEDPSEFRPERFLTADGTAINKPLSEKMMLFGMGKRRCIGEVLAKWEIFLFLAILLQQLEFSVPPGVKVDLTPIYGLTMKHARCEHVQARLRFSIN

This assay concerns the target Cytochrome P450 1A2 (Homo sapiens) (UniProt P05177). Description: p450-cyp1a2 (AID 410). Particulars: recombinant CYP1A2, luciferin-ME demethylation, luminescence; series mostly up to 57 µM. In outline: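 O-Demethylation of luciferin 6' methyl ether by human CYP1A2 is monitored as luciferase luminescence. Substrate sits at Km (100uM); enzyme is 20nM. Values are scaled to 57 uM furafylline as maximal inhibition.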
Turning to `CN(C)Cc1ccccc1-c1nc(NCc2cccs2)c2ccccc2n1`, the Potency is 1 µM (active).

Take `CN(C)c1ncc2nc(-c3ccccc3)c(=O)n(-c3ccccc3)c2n1`: the Potency was 0.398 µM (active). The result for `N#Cc1cccc(-c2nc3cnc(N4CCOCC4)nc3n(C[C@H]3CCCO3)c2=O)c1` reads 0.794 µM (active). The result for `CN(C)c1ncc2nc(-c3ccc(F)cc3)c(=O)n(C[C@H]3CCCO3)c2n1` reads 2.51 µM (active).

On to `CN(C)c1ccc(-c2cc(Nc3ccc(F)cc3)ncn2)cc1`, for which the Potency is 0.398 µM (active). The result for `COc1ncc2nc(C)c(=O)n(C3CC3)c2n1` reads 3.98 µM (active); that for `CN(C)Cc1ccccc1-c1cc(N(C)Cc2ccco2)ncn1`, 15.8 µM (active).

Consider `CN(Cc1ccco1)c1ncncc1-c1ccccc1Cl`, for which the Potency is 25.1 µM (active). To `CN1CCN(c2ncc3ncc(=O)n(C[C@H]4CCCO4)c3n2)CC1` belongs 10 µM (active). As to `CN1CCN(c2ncc3nc(-c4cc(F)cc(F)c4)c(=O)n(C4CC4)c3n2)CC1`, the Potency was 15.8 µM (active). The result for `COCCn1c(=O)c(C)nc2cnc(Oc3ccc(OC)cc3)nc21` reads 15.8 µM (active). The result for `CN(Cc1ccco1)c1ncncc1-c1ccoc1` reads 15.8 µM (active). In the case of `CCNc1ncc2nc(-c3cn(C)c4ccccc34)c(=O)n(Cc3cccc(OC)c3)c2n1`, the Potency is 12.6 µM (active). To `c1ccc(Nc2cc(-c3ccoc3)ncn2)cc1` belongs 15.8 µM (active); to `Cn1c(=O)c(-c2cccs2)nc2cnc(OCc3ccccc3)nc21`, 7.94 µM (active).

Regarding `FC(F)(F)c1ccccc1-c1cc(NCc2ccccc2)ncn1`, the Potency is 12.6 µM (active).
